ClpP mod: qHTS Assay for Activators of ClpP; ATP-dependent Clp protease proteolytic subunit (Bacillus subtilis (strain 168)), P80244; purified B. subtilis ClpP, FRET peptide cleavage, 20 min; Potency, µM (top dose mostly 57.5 µM), inactives show at the highest dose activity change, negative = active; actives 1.9% (n = 340,000); active = well fitted falling curve with a large enough effect; inconclusive = small, poorly fitted or top-dose-only effect; inactive = no such curve, though single readings can be large or run the other way; also: potency is read from the fitted curve at half-maximal effect; the source files actives as falling curves though it sought activators and does not explain the sign; nearly all actives have a fitted effect of over 65% in size
Target sequence (P80244 whole entry, looked up): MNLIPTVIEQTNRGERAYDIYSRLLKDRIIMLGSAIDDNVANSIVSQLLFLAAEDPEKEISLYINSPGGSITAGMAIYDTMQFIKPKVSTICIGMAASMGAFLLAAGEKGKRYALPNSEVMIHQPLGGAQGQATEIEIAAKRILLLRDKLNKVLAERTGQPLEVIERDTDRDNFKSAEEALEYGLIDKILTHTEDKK
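Buffer: 100 mM Tris/HCl pH8, 100 mM KCl, 0.05% low protease BSA, 2.5% glycerol, 0.01% Tween-20. ClpP 10 microg/mL final; 20 min RT; delta FRET normalized to ADEP and DMSO controls.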
GLP1R inv ag: inverse agonists of human GLP-1 receptor. HEK293 GLP-1R CRE-luciferase, luminescence, 24 h; GLP-1R form is constitutively active. Potency, µM (doses to about 38.3 µM), without a hit: top-dose activity change, negative = inhibition, most hits filed as inhibitors. actives 1.6% (n = 410,000). AID 624417; also: potency is read from the fitted curve at half-maximal effect; % is scaled to controls: 0 for no effect and ±100 for the full control effect; nearly all actives have a fitted effect of over 55% in size
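Inverse agonism was detected as reduced cAMP-driven luciferase luminescence after 24 h compound treatment. The cells were HEK293 clones expressing constitutively active human GLP-1R with the reporter. Reporter-only and GPR119 cell lines served as counterscreen controls.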
p53 reactivation: restores transcriptional activity of mutant p53 | actives 0.063% (n = 320,000) | AID 504706 | H1299 p53-A138V BP100-luciferase reporter, luminescence, 24 h | Potency, µM (top dose mostly 92.2 µM), without a hit: at the top dose activity change, positive = activation, usual class: activators; also: potency is read from the fitted curve at half-maximal effect; % of control where 0% means no effect; nearly all actives have a fitted effect of over 45% in size
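p53-null H1299 cells stably carrying temperature-sensitive p53-A138V and a BP100-luciferase reporter were pinned with compounds (4-point, 1:5 series) and held 24 hrs at 37 deg C. Luminescence was read 10 min after detection reagent.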
LDHA block: blocks human lactate dehydrogenase A. P00338. purified LDHA, NADH/diaphorase-resazurin fluorescence; hits give low values. activity change, % (values are at about 110 or 230 µM). actives 0.15% (n = 480,000); in the data active = activity change below about -30%; inconclusive = mostly about -25% to -30%;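 also: plate controls were DMSO wells for no effect and wells without enzyme for full effect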
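Enzyme activity of human lactate dehydrogenase 5 (2 nM; 0.06 mM NADH, 0.2 mM pyruvate, 5 min, RT) is measured via a resazurin/diaphorase fluorescence readout of residual NADH.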
GLP1R ag: activates the human GLP-1 receptor; HEK293 GLP-1R CRE-luciferase, luminescence, 4-6 h; cells express a hypersensitive GLP-1R form; Potency, µM (highest dose often 45.6 µM), without a hit: top-dose activation, usual class: activators; actives 0.007% (n = 380,000); also: potency is read from the fitted curve at half-maximal effect; % of control where 0% means no effect
GLP1R cytotox: cytotoxicity in counter-screen for GLP-1R inverse agonists | actives 0.13% (n = 410,000) | AID 624418 | HEK293 cAMP-luciferase reporter cells, luminescence, 24 h | Potency, µM (doses to about 38.3 µM), without a hit: top-dose activity change, negative = inhibition, most hits filed as inhibitors;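 also: loss of luciferase light is scored as toxicity; potency is read from the fitted curve at half-maximal effect; % is scaled to controls: 0 for no effect and ±100 for the full control effect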
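A 23 nL compound transfer followed 12 hours of cell culture at 37 deg C; exposure then lasted 24 hr. Luciferase assay detection reagent was dispensed and plates read for luminescence after a 12 min room-temperature wait.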
* = called active by the depositor; ! = a repeat was not active. Sampled rows, rich in hits. Any-hit rate of the full collection: about 2.9%. Unless noted, calls follow the shape of the dose curve; as a rule, active = well fitted curve in the direction sought with a large enough effect; inconclusive = small, poorly fitted or top-dose-only effect, or another doubt; inactive = no such curve, though single readings can be large; an effect the other way counts as inactive or inconclusive.

Screening Cc1cc(N2CCCCCC2)n2nc(C)c(-c3ccccc3)c2n1 returned ClpP mod 3%, GLP1R inv ag -13%, p53 reactivation 3%, LDHA block 0, GLP1R ag -1% and GLP1R cytotox 7%.
Screening CC1CC(C(F)(F)F)n2nc(C(=O)O)cc2N1 (configuration not stated) returned ClpP mod 1%, GLP1R inv ag 2%, p53 reactivation 0%, LDHA block 1, GLP1R ag -4% and GLP1R cytotox -14%.
Screening Cc1ccc(OCC(O)Cn2c(=N)n(Cc3ccccc3)c3ccccc32)cc1 (configuration not stated) returned ClpP mod 2%, GLP1R inv ag 11µM*, p53 reactivation -9%, LDHA block 2, GLP1R ag -5% and GLP1R cytotox inconclusive.
For OC1(C(F)(F)F)CC(c2ccc3ccccc3c2)=NO1 (configuration not stated) the results were ClpP mod -4%, GLP1R inv ag inconclusive, p53 reactivation 35µM*, LDHA block -6, GLP1R ag 8% and GLP1R cytotox -6%.
Screening Cc1cccc(C(=O)Oc2ccc(/C=N/NC(=O)c3cc(O)cc(O)c3)cc2)c1 returned ClpP mod 1%, GLP1R inv ag 10µM*, p53 reactivation 3%, LDHA block 0, GLP1R ag -34% and GLP1R cytotox -12%.
Screening C=CCNC(=O)c1oc2ccc(S(=O)(=O)N3CCCCC3)cc2c1C returned ClpP mod 0%, GLP1R inv ag -4%, p53 reactivation -2%, LDHA block -3, GLP1R ag 4% and GLP1R cytotox 2%.
COc1ccc(CCN2C(=S)N(C)C(=O)C2CC(=O)Nc2ccc(OC)cc2)cc1 (configuration not stated) was read as GLP1R inv ag inconclusive, p53 reactivation -2%, LDHA block 2, GLP1R ag 17% and GLP1R cytotox 4%.
For CN(Cc1cccc(F)c1)S(=O)(=O)c1ccc2c(c1)CCCC2 the results were LDHA block -2.
For CC(C1CC1)N(Cc1ccccc1)C(=S)Nc1cccc(C(F)(F)F)c1 (configuration not stated) the results were ClpP mod 2%, GLP1R inv ag 10µM*, p53 reactivation 4%, LDHA block -1, GLP1R ag 1% and GLP1R cytotox -8%.
O=C1NC(=O)C2(CCc3ccccc32)N1 (configuration not stated) was read as ClpP mod -1%, GLP1R inv ag 2%, p53 reactivation 1%, LDHA block -8, GLP1R ag -3% and GLP1R cytotox -9%.
Screening O=C(O)CCN1C(=O)c2ccc(NC(=O)c3cccs3)cc2C1=O returned ClpP mod 32µM*, GLP1R inv ag -8%, p53 reactivation -9%, LDHA block -19, GLP1R ag 5% and GLP1R cytotox -3%.
For COc1ccc2c(c1)c1ncn(CCN3CCCCC3)c(=O)c1n2C the results were ClpP mod 16µM*, GLP1R inv ag 65%, p53 reactivation -1%, LDHA block 1, GLP1R ag -7% and GLP1R cytotox -6%.
O=C(Nc1ccccn1)c1ccc2ccccc2n1 was read as ClpP mod 3%, GLP1R inv ag -4%, p53 reactivation 45µM*, LDHA block 1, GLP1R ag -2% and GLP1R cytotox 0%.
Screening N=C1S/C(=C\c2ccco2)C(=O)N1c1ccc2c(c1)OCO2 returned GLP1R inv ag 200%, p53 reactivation 3%, LDHA block -3, GLP1R ag 8% and GLP1R cytotox -29%.
